S aureus helic: inhibitors of S. aureus replicative helicase, primary screen, biochemical, fluorescence unwinding readout; inhibition, % (no concentration beside the values); purified S. aureus helicase, fluorescence unwinding assay; AID 485395, 2010; 0.05% of 120,000 active; in the data active = inhibition above about 25%, passing the limit was not always enough
HCMV NEC inh: inhibitors of HCMV UL50-UL53 interaction, biochemical, HTRF | HCMV UL50-UL53 nuclear egress complex (human cytomegalovirus) | normalized percent inhibition | inhibition, % (test concentration not listed) | 0.15% of 190,000 active | AID 1918969, 2023; in the data active = inhibition above about 27%, passing the limit was not always enough
Sa growth 42C: S. aureus growth inhibition at 42 and 30 °C, primary screen, LtaS inhibitor project, RN4220, two temperatures | OD600, 20 h, 42 °C; active compounds read low | 0.53% of 170,000 active | relative growth, % (concentration not given with the values);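 active = relative growth at most 50% at the other temperature and 20+ points below 30 °C, or under 10% at both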
Large screens that a line does not name were inactive; ! = not active in a repeat. The full list was thinned out, with hits kept by preference.

O=C(Nc1ncnc2sccc12)C1CCCCC1	Sa growth 42C 4.5
O=C(Cn1cnnn1)Nc1cc(C(F)(F)F)ccc1NC1CCCCC1	none
N#CCSc1nc(-c2cccnc2)ccc1C(=O)O	none
CS(=O)(=O)c1sc(C#N)c2c1C(=O)CCC2	Sa growth 42C 0.4
COc1ccc(-c2nc3c(n2O)CCC/C3=N\O)cc1	none (no result: S aureus helic)
Cc1nn(C(=O)Nc2cccc(Br)c2)c2ccccc12	none (no result: S aureus helic, Sa growth 42C)
COc1cc2c(C#N)c(N(C)CCc3ccc(OC)c(OC)c3)nc(N)c2c(N)n1	none
CN(C)CCC(=O)c1ccc2c(c1)OCO2	none
NC(=S)NNc1ccc(F)cc1	none
COc1ccc(/C=C2\SC(=N)N(c3ccc(F)cc3)C2=O)cc1OC	none (no result: S aureus helic, Sa growth 42C)
Cc1cc(C(=O)O)no1	none
COc1ccc(CCN(C)c2nc(N)c3c(N)nc(SCC(=O)O)cc3c2C#N)cc1OC	HCMV NEC inh 82, Sa growth 42C 0.7
Cc1nn(CC(C)C)c(Cl)c1C(=O)NCC1COc2ccccc2O1 (centres undefined)	none
CCCCN(C)C(=O)CN1C(=O)c2cccnc2Oc2ccc(C)cc21	none
CN1CCN(c2cc3c(cc2F)c(=O)c(C(=O)O)cn3-c2ccc(F)cc2)CC1	none (no result: S aureus helic, Sa growth 42C)
O=C(Nc1ncnc2sccc12)c1cccs1	none
COc1cc(C=C2C(=O)NC(=S)NC2=O)cc(Cl)c1OCCOc1ccccc1	none (no result: S aureus helic, Sa growth 42C)
CCN(CC)CC(O)COc1ccc(OC)cc1 (centres undefined)	none (no result: Sa growth 42C)
Cc1ccc(-n2nc3c(n2)/C(=N/O)CCC3)cc1	HCMV NEC inh 47
O=C(NCc1cccnc1)c1cn(C2CC2)c2cc(N3CCN(C(=O)c4cccc(Cl)c4)CC3)c(F)cc2c1=O	Sa growth 42C 4.6
O=C(NC1CCCC1)C1CCN(c2ccc(-c3ccccc3)nn2)CC1	none (no result: S aureus helic, Sa growth 42C)
N=C1S/C(=C\c2ccc(F)cc2)C(=O)N1c1nccs1	Sa growth 42C 5.1
Cn1c(=O)c2c(nc(NCc3ccc4c(c3)OCO4)n2Cc2cccc(Cl)c2)n(C)c1=O	none (no result: S aureus helic, Sa growth 42C)
C[N+](C)(CCOc1ccccc1)Cc1ccccc1 (tested in a mixture with another compound)	none (no result: HCMV NEC inh)
Brc1ccc(CNc2ccc3cn[nH]c3c2)s1	HCMV NEC inh 56
CCN1C(=O)c2ccccc2Sc2ccc(NC(=O)Nc3ccccc3OC)cc21	none (no result: S aureus helic, HCMV NEC inh)
Fc1ccccc1-c1nn2cnnc2s1	none (no result: S aureus helic, Sa growth 42C)
O=c1[nH]c2ccccc2c(=O)n1CCc1nc(-c2ccccc2)no1	none
C[C@H]1O[C@@H](n2cc(F)c(=O)[nH]c2=O)[C@H](O)[C@@H]1O	Sa growth 42C 1.1 (no result: S aureus helic)
O=C(CCSCc1cnn(-c2ccccc2)c1-n1cccc1)N1CCCCCC1	none
CCn1cc(C(=O)O)c(=O)c2cc(F)c(N3CCN(C(C)=O)CC3)cc21	none
COC(=O)c1c(C)[nH]c(C(=O)CN(C)Cc2cccc(OC)c2)c1C	none
O=C(O)CCNCc1cccs1	none (no result: HCMV NEC inh)
CSc1nnc(C2CCCN2CC(=O)Nc2ccc(Oc3ccccc3)cc2)n1C (centres undefined)	none
Cc1ccc(NC(=O)Cn2nc3c(Oc4ccccc4C)nc4ccccc4n3c2=O)c(Cl)c1	none (no result: S aureus helic, Sa growth 42C)
COCCn1nnc2cc(S(=O)(=O)N3CCCCC3C(=O)NCc3ccccc3)ccc21 (centres undefined)	none (no result: S aureus helic, Sa growth 42C)
O=C1NN(c2ccccc2)C(=O)/C1=C/c1ccc(SC2CCCCC2)o1	none (no result: HCMV NEC inh)
COC(=O)c1ccc(-n2c(C)ccc2C)cc1	none
CC(=O)On1cc(F)c(=O)[nH]c1=O	Sa growth 42C 0.7
O=C(Nc1ccc(Cl)c(Cl)c1)OCc1ccco1	none
COc1cc(C=C2C(=O)NC(=S)NC2=O)cc(Cl)c1OCCOc1ccccc1C	none (no result: S aureus helic, Sa growth 42C)
O=C(c1nn2c(c1Cl)NC(c1cccs1)CC2C(F)(F)F)N1CCN(Cc2ccccc2)CC1 (centres undefined)	none (no result: S aureus helic, Sa growth 42C)
COC(=O)c1ccc(C(c2cc3c(cc2O)OCO3)N2CCN(c3ccccc3)CC2)cc1 (centres undefined)	Sa growth 42C -0.2
Cc1cc(C)cc(OC(=O)CCN2C(=O)c3ccccc3C2=O)c1	Sa growth 42C -1.1 (no result: HCMV NEC inh)
O=C(CC(=O)c1ccccc1O)c1ccc(Cl)cc1	Sa growth 42C 1.1
Cc1ccc(NC(=O)N2CCC(C)(C(=O)NCc3ccc4c(c3)OCO4)CC2)c(C)c1	none (no result: S aureus helic, Sa growth 42C)
O=C1C(=O)N(C2CCN(C(=O)c3ccccc3Cl)CC2)CCN1Cc1cccc(F)c1	none (no result: S aureus helic, Sa growth 42C)
O=C(c1cccs1)N1CCN(c2cccc3[nH]ccc23)CC1	none (no result: S aureus helic)
Cc1ccc(Cc2nc(CCNC(=O)c3cccc(Cl)c3)n[nH]2)cc1	none (no result: S aureus helic, Sa growth 42C)
NCCN1C(=O)S/C(=C\c2ccc(Cl)c(Cl)c2)C1=O	Sa growth 42C -0.6
N#Cc1c(NC(=O)C(F)(F)F)sc2c1CCCC2	Sa growth 42C -1.0
NNC(=O)COc1c(Br)cc(Br)c2cccnc12	none
Cc1oc2c(c1C(=O)NCCc1ccccc1)C(=O)c1ccccc1C2=O	none (no result: HCMV NEC inh)
Cc1cn(C2OC(CO)C(O)C2F)c(=O)[nH]c1=O (centres undefined)	none (no result: S aureus helic, Sa growth 42C)
Nc1nc(-c2ccc(OCc3ccc(Br)cc3)cc2)cs1	none
COc1cc(C=C2C(=O)NC(=S)NC2=O)ccc1OCC(=O)O	none (no result: HCMV NEC inh)
Cc1conc1NC(c1cccs1)c1ccc2cccnc2c1O (centres undefined)	Sa growth 42C 3.1 (no result: HCMV NEC inh)
O=C(CSc1ccccc1Cl)N1CCCC1	none
CN(C)c1ccc(/C=N/n2cnnc2)cc1	none
COc1cc(C=C2C(=O)NC(=O)NC2=O)cc(Cl)c1OCC(=O)O	HCMV NEC inh 72
O=C(NC1CC1)c1ccc(Nc2ccnc(-c3ccc(F)cc3)n2)cc1	none (no result: S aureus helic, Sa growth 42C)
N=C1/C(=C/c2ccc(SC3CCCCC3)o2)C(=O)N=C2SC=CN12	Sa growth 42C 8.4 (no result: HCMV NEC inh)
COc1ccc(CNC(=O)c2cc3nc(-c4ccc(OC)cc4)cc(C(F)(F)F)n3n2)cc1	none (no result: S aureus helic, Sa growth 42C)
CCN(CC)/N=N/c1[nH]nc2nc(C)cc(C)c12	Sa growth 42C 7.2
NC(=O)C1CCN(C(=O)c2ccccc2)CC1	none
O=C(Nc1ccc([N+](=O)[O-])cc1Cl)c1cc(Cl)ccc1O	Sa growth 42C -0.6 (no result: S aureus helic)
CSc1ccccc1-c1nc(-c2ccccc2)no1	none
O=C(NC1CCCC1)c1cnn2c(C(F)(F)F)cc(-c3ccc(Br)cc3)nc12	none (no result: S aureus helic, Sa growth 42C)
CCOC(=O)Oc1cc2oc(=O)sc2cc1Cl	Sa growth 42C 4.9
CNC(=O)Sc1ccccc1Cl	Sa growth 42C -0.6 (no result: S aureus helic)
CN(C)C1C(=O)C(C(N)=O)=C(O)C2(O)C(=O)C3=C(O)c4c(O)ccc(Cl)c4C(O)C3CC12 (centres undefined)	none (no result: S aureus helic, Sa growth 42C)
O=C1S/C(=C\c2ccc(Cl)cc2)C(=O)N1Cc1ccccc1	none (no result: HCMV NEC inh)
CCN(Cc1ccncc1)C(=O)c1cccc(C(F)(F)F)c1	none
N#Cc1ccc(-c2cccs2)nc1SCc1ccncc1	none
Cc1oc2c(c1C(=O)N1CCC(C)CC1)C(=O)c1ccccc1C2=O	none (no result: HCMV NEC inh)
Cc1ccc(S(=O)(=O)N2CCC[C@H]2C(=O)Nc2ccc(-c3nnc4n3CCCCC4)cc2)cc1	none
Cc1ccc(-c2nc(C(=O)Nc3ccc(F)cc3)c3n2CCCCC3)cc1	none (no result: S aureus helic, Sa growth 42C)

Screening data as filed in PubChem BioAssay.
